Experiment [1] is described as follows: qHTS assay for small molecule agonists of the p53 signaling pathway (AID 651631). Also: nearly all actives have a fitted effect of over 15% in size. In a few lines:
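Readout was fluorescence from the LiveBLAzer FRET substrate, applied for 2 h at room temperature after 16 h compound exposure at 37 °C. Cells were the p53RE-bla HCT-116 line, with beta-lactamase driven by p53 response elements.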
On the technique in general: Quantitative high-throughput screening tests each substance at several concentrations.

Experiment [2] is described as follows: qHTS assay for small molecule disruptors of the mitochondrial membrane potential (AID 720635; active = well fitted curve in the direction sought with a large enough effect in the repeat runs; an effect the other way counts as inactive or inconclusive; also: potency is read from the fitted curve at half-maximal effect). In a few lines: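 HepG2 cells exposed to compound 1 hr at 37C, then Mito-MPS dye 30 min. Ratio read of aggregate (540/590 nm) versus monomer (490/535 nm) fluorescence.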
In experiment [3] the target is Glucocorticoid receptor (Homo sapiens) (UniProt P04150). The experiment in a line: qHTS assay to identify small molecule agonists of the glucocorticoid receptor (GR) signaling pathway (AID 720691; active = well fitted activation curve with a large enough effect in the signal ratio in the repeat runs, not every such curve was filed as active; the % refers to the signal ratio). In a few lines: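 Agonist-mode qHTS in HeLa cells stably expressing a glucocorticoid-response-element beta-lactamase reporter. Fluorescence intensity read with FRET substrate (2 h, room temperature) after 18 h compound treatment at 37 C.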
Sequence of Glucocorticoid receptor (Homo sapiens) (P04150 whole entry, looked up): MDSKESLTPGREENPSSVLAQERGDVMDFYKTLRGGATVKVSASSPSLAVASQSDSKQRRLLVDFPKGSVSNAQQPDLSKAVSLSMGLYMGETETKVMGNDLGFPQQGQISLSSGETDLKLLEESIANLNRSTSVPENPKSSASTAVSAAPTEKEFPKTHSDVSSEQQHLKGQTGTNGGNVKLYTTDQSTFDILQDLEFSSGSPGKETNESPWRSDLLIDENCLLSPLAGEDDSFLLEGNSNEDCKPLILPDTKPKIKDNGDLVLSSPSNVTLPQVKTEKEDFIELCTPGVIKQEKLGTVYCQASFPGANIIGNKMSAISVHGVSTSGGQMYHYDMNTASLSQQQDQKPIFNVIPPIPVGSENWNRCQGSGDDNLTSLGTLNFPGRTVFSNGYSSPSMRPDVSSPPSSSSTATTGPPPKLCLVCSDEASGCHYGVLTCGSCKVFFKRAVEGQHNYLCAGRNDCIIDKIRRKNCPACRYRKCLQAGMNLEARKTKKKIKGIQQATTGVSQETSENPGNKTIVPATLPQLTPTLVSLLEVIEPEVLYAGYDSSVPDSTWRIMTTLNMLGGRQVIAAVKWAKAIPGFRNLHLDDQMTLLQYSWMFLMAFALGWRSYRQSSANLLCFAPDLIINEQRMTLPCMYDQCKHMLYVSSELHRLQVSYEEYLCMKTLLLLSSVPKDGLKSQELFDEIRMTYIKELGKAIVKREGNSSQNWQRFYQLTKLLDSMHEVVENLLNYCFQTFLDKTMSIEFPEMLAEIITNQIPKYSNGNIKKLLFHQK

For experiment [4] the target is unchanged. Kind of experiment: qHTS assay to identify small molecule antagonists of the glucocorticoid receptor (GR) signaling pathway (AID 720692; active = well fitted inhibition curve with a large enough effect in the signal ratio in the repeat runs, not every such curve was filed as active; the % refers to the signal ratio). In a few lines: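 Inhibition of dexamethasone-driven (5 nM final) beta-lactamase expression was measured in GRE-reporter HeLa cells over 18 h at 37C. Fluorescence was read after 2 h with the B/G FRET substrate at room temperature.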

In experiment [5] the target is Estrogen receptor (Homo sapiens) (UniProt P03372). Kind of experiment: qHTS assay to identify small molecule antagonists of the estrogen receptor alpha (ER-alpha) signaling pathway (AID 743069; active = well fitted curve in the direction sought with a large enough effect in the signal ratio in the repeat runs, not every such curve was filed as active; the % refers to the signal ratio; also: potency is read from the fitted curve at half-maximal effect). A digest of the protocol:
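In this cell-based reporter format, GripTite HEK293 cells harbouring ER-alpha-UAS-bla were grown overnight with 2% charcoal-stripped FBS, dosed with DMSO-dissolved compounds, then challenged with 17beta-estradiol. After 18 hr at 37C, beta-lactamase activity was detected by FRET fluorescence.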

The target of experiment [6] is Androgen receptor (Homo sapiens) (UniProt P10275). The experiment in a line: qHTS assay to identify small molecule antagonists of the androgen receptor (AR) signaling pathway (AID 743035; active = well fitted inhibition curve with a large enough effect in the signal ratio in the repeat runs, not every such curve was filed as active; the % refers to the signal ratio). In a few lines:
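Antagonist mode: AR-bla HEK293 cells co-treated with test compounds and agonist R1881 for 16 h at 37C, 5% CO2. Beta-lactamase activity read as FRET fluorescence after 2 h room-temperature substrate loading.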

Experiment [7] has the same target. Kind of experiment: qHTS assay to identify small molecule agonists of the androgen receptor (AR) signaling pathway using the MDA cell line (AID 743040; active = well fitted curve in the direction sought with a large enough effect in the repeat runs; an effect the other way counts as inactive or inconclusive; also: nearly all actives have a fitted effect of over 20% in size). In a few lines:
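Testing was done with the MDA-kb2 AR-luc line, a human breast carcinoma stably transfected with MMTV-luciferase containing AR and GR response elements. Cells were exposed 16 h at 37C before ONE-Glo luminescence detection.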

Experiment [8] shares this target. Kind of experiment: qHTS assay to identify small molecule antagonists of the androgen receptor (AR) signaling pathway using the MDA cell line (AID 743042; active = well fitted curve in the direction sought with a large enough effect in the repeat runs; an effect the other way counts as inactive or inconclusive; also: nearly all actives have a fitted effect of over 55% in size; also: potency is read from the fitted curve at half-maximal effect). A digest of the protocol: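 MDA-kb2 breast carcinoma cells carrying MMTV-luciferase (AR/GR responsive) were co-treated with compounds and the agonist R1881 for 16 h at 37C. Inhibition read as ONE-Glo luminescence; CellTiter-Fluor fluorescence measured in parallel for cytotoxicity.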

A short description of experiment [9]: qHTS assay to identify small molecule antagonists of the estrogen receptor alpha (ER-alpha) signaling pathway using the BG1 cell line (AID 743080).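 Also: BG1 cells stimulated with 17beta-estradiol alongside compound; series mostly up to about 70 µM; nearly all actives have a fitted effect of over 25% in size.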 In a few lines:
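Endogenous full-length ER-alpha in BG1-Luc-4E2 cells drives a stably integrated 4×ERE luciferase gene; compounds were tested against 17beta-estradiol over 21.5 h, with luminescence and multiplexed viability fluorescence recorded.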

The nature of experiment [10]: Caspase-3/7 induction in HepG2 cells by small molecules, qHTS assay (AID 1346978; active = well fitted curve in the direction sought with a large enough effect in the repeat runs; an effect the other way counts as inactive or inconclusive; also: nearly all actives have a fitted effect of over 15% in size). In a few lines: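 Wild-type HepG2 cells, 2,000/well, settled 5 hr at 37 C and 5% CO2, then compound-treated for 17 hr; caspase-3/7 activity read by luminescent Caspase-Glo 3/7 after 30 min at room temperature.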
The target of experiment [11] is Acetylcholinesterase (Homo sapiens) (UniProt P22303). The experiment in a line: Acetylcholinesterase (AChE) small molecule antagonists: enzyme-based qHTS assay with human liver microsomes (AID 1347399). Also: nearly all actives have a fitted effect of over 60% in size. The note with it: Potency: qHTS inhibition; outcome: qHTS inhibition. A digest of the protocol:
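Recombinant human AChE (50 mU/mL in the enzyme mix) and human liver microsomes (0.25 mg/mL final) were preincubated with compound and NADPH (0.25 mg/mL final) for 30 min at 37 C. Acetylthiocholine/DTNB was then added; thiocholine was read colorimetrically after 10 min at room temperature.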

Experiment [12] concerns the target Nuclear receptor subfamily 1 group I member 2 (Rattus norvegicus) (UniProt Q9R1A7). Kind of experiment: Rat pregnane X receptor (rPXR) activation by small molecules, qHTS assay (AID 1346983; active = well fitted curve in the direction sought with a large enough effect in the repeat runs; an effect the other way counts as inactive or inconclusive; also: nearly all actives have a fitted effect of over 20% in size). The note with it: rPXR luciferase reporter cells, One-Glo luminescence, 24 h; max activation: active compounds read high. A digest of the protocol:
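Cell-based rPXR activation assay: rPXR cells, 2,000 per well, rested 5hr at 37 C, then exposed to compounds in DMSO for 24 hr at 37 C. Luciferase activity read by One-Glo luminescence after 30 min at room temperature.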

The nature of experiment [13]: qHTS assay for small molecule activators of the heat shock response signaling pathway (AID 743210; active = well fitted activation curve with a large enough effect in the signal ratio in the repeat runs, with a control signal flat, not every such curve was filed as active; the % refers to the signal ratio;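 also: HeLa cells with beta-lactamase reporter driven by heat shock elements; series mostly up to about 63 µM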). In a few lines:
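Following overnight attachment, HSE-bla HeLa cells received test compounds for 5 h at 37 C; beta-lactamase activity was then detected via FRET substrate fluorescence.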

For experiment [14], the target named is Androgen receptor (Homo sapiens) (UniProt P10275). The experiment in a line: qHTS assay to identify small molecule agonists of the androgen receptor (AR) signaling pathway in the presence of an antagonist (AID 1259381). Also: nearly all actives have a fitted effect of over 15% in size. A digest of the protocol: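 Agonist-mode confirmation run against 3.0 uM final nilutamide: compounds titrated at 15 concentrations onto MDA-kb2 MMTV-luciferase reporter cells. Luminescence measured with ONE-Glo following 16 hr incubation, 37C, 0% CO2.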
Sequence of Androgen receptor (Homo sapiens) (P10275 whole entry, looked up): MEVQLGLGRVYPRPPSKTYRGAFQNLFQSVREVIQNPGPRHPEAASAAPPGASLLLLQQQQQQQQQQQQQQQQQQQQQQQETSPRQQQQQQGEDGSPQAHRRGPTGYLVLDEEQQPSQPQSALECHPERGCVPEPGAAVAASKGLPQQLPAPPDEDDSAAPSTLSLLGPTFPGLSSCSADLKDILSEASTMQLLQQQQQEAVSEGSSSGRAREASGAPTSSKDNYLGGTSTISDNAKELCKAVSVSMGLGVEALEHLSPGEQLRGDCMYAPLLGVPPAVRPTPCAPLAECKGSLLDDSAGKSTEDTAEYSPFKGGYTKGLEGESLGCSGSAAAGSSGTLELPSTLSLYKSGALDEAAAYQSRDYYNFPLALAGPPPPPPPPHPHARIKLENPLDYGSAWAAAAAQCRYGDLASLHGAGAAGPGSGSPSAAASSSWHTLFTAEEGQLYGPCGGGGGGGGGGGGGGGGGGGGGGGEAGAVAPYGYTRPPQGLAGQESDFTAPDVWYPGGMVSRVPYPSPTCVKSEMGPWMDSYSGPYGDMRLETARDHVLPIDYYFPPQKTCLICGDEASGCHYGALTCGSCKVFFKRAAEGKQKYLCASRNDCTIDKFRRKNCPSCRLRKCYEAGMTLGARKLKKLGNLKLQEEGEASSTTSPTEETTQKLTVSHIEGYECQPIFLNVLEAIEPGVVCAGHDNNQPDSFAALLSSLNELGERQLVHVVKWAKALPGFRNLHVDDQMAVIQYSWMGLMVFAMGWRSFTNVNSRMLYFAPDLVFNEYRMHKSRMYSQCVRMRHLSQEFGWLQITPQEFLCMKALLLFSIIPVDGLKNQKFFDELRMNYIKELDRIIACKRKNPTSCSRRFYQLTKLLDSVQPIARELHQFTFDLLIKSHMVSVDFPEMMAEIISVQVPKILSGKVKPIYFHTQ

Unmarked numbers belong to inactive results. Records with an inconclusive call do not appear. Activity calls are given as the source filed them. Unless noted, calls follow the shape of the full dose curve.
% is scaled to controls: 0 for no effect and ±100 for the full control effect.

Sequence of Acetylcholinesterase (Homo sapiens) (P22303 whole entry, looked up): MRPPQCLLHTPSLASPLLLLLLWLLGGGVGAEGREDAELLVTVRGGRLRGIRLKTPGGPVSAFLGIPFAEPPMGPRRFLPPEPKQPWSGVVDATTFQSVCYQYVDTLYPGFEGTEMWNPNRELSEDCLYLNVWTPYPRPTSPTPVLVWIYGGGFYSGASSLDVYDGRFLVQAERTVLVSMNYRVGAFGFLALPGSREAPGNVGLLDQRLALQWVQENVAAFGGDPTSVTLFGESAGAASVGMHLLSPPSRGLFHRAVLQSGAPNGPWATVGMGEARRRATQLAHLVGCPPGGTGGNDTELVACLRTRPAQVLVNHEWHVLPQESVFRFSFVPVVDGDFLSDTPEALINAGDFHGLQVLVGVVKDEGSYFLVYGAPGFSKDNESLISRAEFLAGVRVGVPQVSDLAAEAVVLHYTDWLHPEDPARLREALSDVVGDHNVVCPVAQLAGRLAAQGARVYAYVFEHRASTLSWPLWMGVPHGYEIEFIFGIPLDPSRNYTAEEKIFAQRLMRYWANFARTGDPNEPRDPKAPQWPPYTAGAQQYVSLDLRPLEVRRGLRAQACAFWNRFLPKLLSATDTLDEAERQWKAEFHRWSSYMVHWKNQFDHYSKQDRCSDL
Sequence of Estrogen receptor (Homo sapiens) (P03372 whole entry, looked up): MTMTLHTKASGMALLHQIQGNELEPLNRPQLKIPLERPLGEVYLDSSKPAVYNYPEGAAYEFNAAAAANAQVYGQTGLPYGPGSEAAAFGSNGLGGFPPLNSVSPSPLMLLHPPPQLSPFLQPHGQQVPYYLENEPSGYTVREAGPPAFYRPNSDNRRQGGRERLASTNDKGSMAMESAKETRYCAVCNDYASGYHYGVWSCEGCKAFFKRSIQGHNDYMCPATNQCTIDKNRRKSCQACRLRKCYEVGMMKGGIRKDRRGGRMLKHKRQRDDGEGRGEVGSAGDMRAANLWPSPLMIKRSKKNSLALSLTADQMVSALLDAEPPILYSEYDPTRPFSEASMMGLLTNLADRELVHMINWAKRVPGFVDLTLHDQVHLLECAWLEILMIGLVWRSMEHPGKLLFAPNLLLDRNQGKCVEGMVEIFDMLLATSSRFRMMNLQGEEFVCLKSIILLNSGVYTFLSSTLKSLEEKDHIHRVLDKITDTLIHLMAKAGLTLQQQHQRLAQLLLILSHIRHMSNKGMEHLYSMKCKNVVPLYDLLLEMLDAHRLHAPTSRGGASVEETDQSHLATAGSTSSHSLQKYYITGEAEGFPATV
Sequence of Nuclear receptor subfamily 1 group I member 2 (Rattus norvegicus) (Q9R1A7 whole entry, looked up): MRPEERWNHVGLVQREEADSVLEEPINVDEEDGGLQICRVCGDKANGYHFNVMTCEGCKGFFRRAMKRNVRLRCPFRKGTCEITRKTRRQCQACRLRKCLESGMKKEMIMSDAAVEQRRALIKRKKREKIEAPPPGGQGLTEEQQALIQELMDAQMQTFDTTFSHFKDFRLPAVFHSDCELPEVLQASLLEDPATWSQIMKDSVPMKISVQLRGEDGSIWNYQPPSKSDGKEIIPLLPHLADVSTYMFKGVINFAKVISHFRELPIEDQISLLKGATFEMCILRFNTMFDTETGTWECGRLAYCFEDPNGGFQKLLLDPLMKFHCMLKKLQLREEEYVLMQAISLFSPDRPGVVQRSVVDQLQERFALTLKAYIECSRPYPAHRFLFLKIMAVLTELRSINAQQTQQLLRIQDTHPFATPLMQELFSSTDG

Take `CCC1(C)CC(=O)NC(=O)C1`: the Potency result in experiment [1], in experiment [2], in experiment [3], in [4] and in [5] was “inactive” throughout.
Take `[2H]C([2H])([2H])[C@H](N)Cc1ccccc1`: the Potency entry in experiment [1], in experiment [3], in experiment [4], in experiment [6], in [7] and in experiment [8] was “inactive” throughout. Moreover, the Potency result in experiment [5] is “inactive”.
For `CNC(=O)Oc1ccccc1C(=O)Nc1ccccc1`, the Potency result in [3], in experiment [4], in [8] and in experiment [5] was “inactive” each time.
As to `CCC(=O)O[C@]1(c2ccccc2)CCN(C)C[C@H]1C`, the Potency entry in [1], in experiment [2], in experiment [6], in experiment [8], in experiment [5] and in experiment [9] was “inactive” each time.
On to `COc1cc([C@@H]2c3cc4c(cc3[C@H](O)[C@H]3COC(=O)[C@H]23)OCO4)cc(OC)c1OC`, for which the Potency entry in [1], in experiment [10] and in [11] was “inactive” each time.
Turning to `C[C@]12C[C@H]3S[C@H]3C[C@@H]1CC[C@@H]1[C@@H]2CC[C@]2(C)[C@@H](O)CC[C@@H]12`, in experiment [2], the Potency was 11.4 µM (active). The Potency entry in [3] and in experiment [8] was “inactive” each time. In experiment [12], the max activation was 11.2%.
On to `C[N+](C)(C)CCCCCCCCCC[N+](C)(C)C`, for which the Potency entry in experiment [4], in experiment [13], in experiment [10] and in experiment [11] was “inactive” throughout.
On to `COC(=O)[C@]12CCC(C)(C)C[C@H]1[C@H]1C(=O)C=C3[C@@]4(C)C=C(C#N)C(=O)C(C)(C)[C@@H]4CC[C@@]3(C)[C@]1(C)CC2`, for which the Potency in experiment [2] was 3.76 µM (active); in experiment [8] it was 2.37 µM (active).
In the case of `CC1(C)C(C=C(Cl)Cl)C1C(=O)OCc1cccc(Oc2ccccc2)c1` (centres undefined), the Potency entry in experiment [1], in experiment [10] and in experiment [11] was “inactive” in each case.
For the compound `CCN(CC)/[N+]([O-])=N/O`, the Potency result in experiment [3] and in experiment [4] was “inactive” throughout.
On to `C[C@@H](N)C(=O)c1ccccc1`, for which the Potency result in experiment [3], in [4], in experiment [6] and in experiment [8] was “inactive” in each case.
As for `CC(=O)OC(C)=O`, the Potency entry in experiment [13], in experiment [10] and in [11] was “inactive” each time.
On to `Clc1ccc(Cl)c(Cl)c1Cl`, for which the Potency result in experiment [1], in [10] and in experiment [11] was “inactive” in each case.
In the case of `F/C(COc1ccc2c(c1)[nH]c1ccccc12)=C1/CN2CCC1CC2`, the Potency result in experiment [3] is “inactive”. For the same compound, the Potency in [5] was 19 µM [inhibitor] (active).
As to `Cc1ccc(C)cc1`, the Potency result in experiment [1], in [10] and in experiment [11] was “inactive” each time.
Consider `Cc1c(N)cccc1N`, for which the Potency result in [10] and in experiment [11] was “inactive” in each case.
Take `CCOC(=O)C1(c2ccccc2)CCCN(C)CC1` (centres undefined): the Potency entry in experiment [2], in [3], in experiment [4], in experiment [5] and in experiment [9] was “inactive” in each case.
As to `c1ccc(-c2ccccc2-c2ccccc2)cc1`, the Potency result in experiment [14] and in experiment [11] was “inactive” each time.
Consider `C1CN(P2(N3CC3)=NP(N3CC3)(N3CC3)=NP(N3CC3)(N3CC3)=N2)CCO1` (centres undefined), for which the Potency result in [2] and in experiment [5] was “inactive” throughout.
Take `O=C(Cl)c1cccc(C(=O)Cl)c1`: the Potency entry in experiment [1], in experiment [10] and in experiment [11] was “inactive” in each case.
